“And” between values parts separate entries of the source, which are not always exact repeats. Identical values can stand only once. Some structures have more than one record in an assay (separate samples or runs), and their calls can disagree. The source made the active and inactive calls.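 The calls were made as follows, unless noted: active = compounds whose cell count with miR-34 switched on is under 0.7 times the count with it off; inactive = the rest.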
Experiments:
[1] = viability loss with induced miR-34 in A549 – imaging, A549 dox-inducible miR-34, nuclei and caspase counts, primary screen (AID 1347080); conditions: A549 miR-34 inducible, Hoechst nuclei count, 48 h; also: test concentration not given here
[2] = MELAS cybrid and Rieske KO viability enhancers – cell-based, MELAS cybrids, Rieske KO mouse fibroblasts, CellTiter-Glo, primary screen (AID 1508586;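 active = mean z-score across replicates of 1.96 or higher in either the MELAS or the Rieske mutant cell line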;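 also: test concentration not given here; z relative to plate mean and SD of compound and empty wells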); conditions: low glucose
[3] = galactose survival enhancers in mitochondrial complex I cybrids – cell-based, galactose medium, ATP luminescence, primary screen (AID 1645843;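 active = z-score of at least 1.8 in each of two replicates, scored against plate mean and spread of sample wells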;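 also: positive z means more ATP and so rescue of galactose-driven cybrid death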); conditions: complex I mutant cybrid cells, 72 h, stronger effect = higher value
[4] = stronger effect = lower value, cell number ratio, induced over uninduced
[5] = measured here: relative caspase fold change +Dox/-Dox
[6] = measured here: total cells with miR-34 induction, stronger effect = lower value
[7] = measured here: total cells without miR-34 induction
[8] = MELAS cybrid survival, CellTiter-Glo 48 h, stronger effect = higher value
[9] = Rieske KO mouse fibroblast survival, CellTiter-Glo 72 h

Row | SMILES | fold change [1, 4] | fold change [1, 5] | cell count [1, 6] | cell count [1, 7] | z-score [2, 8] | z-score [2, 9] | z-score [3]
1 | Cc1c(CNC(=O)C(=O)c2c(-c3ccccc3)cc3ccccn23)cnn1C | 0.827 (inactive) | 2.08 | 7720 | 9330 | 0.665 (inactive) | -0.13 | 0.815 (inactive)
2 | Fc1cccc(F)c1-c1nc2c(cnn2Cc2cccs2)[nH]1 | 0.88 (inactive) | 2.16 | 8590 | 9770 | -0.231 (inactive) | 0.598 | -0.555 (inactive)
3 | Cc1nn(C)c(C)c1-c1ccnc(NCCOCCO)n1 | 0.905 (inactive) | 1.28 | 8320 | 9200 | 0.0151 (inactive) | -0.129 | -0.555 (inactive)
4 | O=C1CN(C(=O)c2ccncc2)CCN1Cc1ccc2c(c1)OCO2 | 0.914 (inactive) | 1.59 | 9040 | 9890 | -0.12 (inactive) | -0.568 | -0.52 (inactive)
5 | COc1ccc2nc(Cn3cnc4cc(F)ccc4c3=O)[nH]c2c1 | 0.891 (inactive) | 1.56 | 7880 | 8840 | -0.0496 (inactive) | -0.0588 | -0.39 (inactive)
6 | O=S(=O)(Nc1cc(-c2cccs2)nn1-c1ccc(F)cc1)c1cccc(F)c1 | 0.903 (inactive) | 0.956 | 7390 | 8190 | 0.0617 (inactive) | 0.524 | -1.46 (inactive)
7 | O=C(Nc1nncs1)NC1Cc2ccccc2C1 | 0.87 (inactive) | 1.52 | 8130 | 9340 | -0.741 (inactive) | -0.221 | -0.6 (inactive)
8 | O=C(O)CCc1c(C(=O)O)[nH]c2cc(Cl)cc(Cl)c12 | 0.85 (inactive) | 0.683 | 8390 | 9880 | 0.688 (inactive) | 0.122 | 0.585 (inactive)
9 | Cc1cc(-c2cnn(CC(=O)Nc3ccnn3Cc3ccccc3)c2)nc(N)n1 | 0.926 (inactive) | 0.917 | 8320 | 8980 | -0.562 (inactive) | 0.0522 | -0.58 (inactive)
10 | COc1ccc(C(=O)Nc2c(Cl)cncc2Cl)cc1OC1CCCC1 | 0.898 (inactive) | 0.397 | 7850 | 8740 | 0.807 (inactive) | 0.781 | 0.215 (inactive)
11 | O=C(O)CCC(=O)Nc1ccc(Br)cn1 | 0.858 (inactive) | 0.548 | 8810 | 10300 | 0.399 (inactive) | -0.113 | 0.275 (inactive)
12 | COc1cc(CC2COC(=O)C2Cc2ccc(O)c(OC)c2)ccc1O (centres undefined) | 0.888 (inactive) | 0.681 | 8440 | 9500 | -1.09 (inactive) | -0.0925 | -0.07 (inactive)
13 | COc1cc(N2CCN(Cc3ccccc3F)C(=O)C2)ncn1 | 0.848 (inactive) | 1.97 | 6780 | 7990 | -0.24 (inactive) | -0.349 | -0.475 (inactive)
14 | COc1cccc(-n2cc(-c3ccnc(NCCc4cnc[nH]4)n3)cn2)c1 | 0.891 (inactive) | 1.29 | 7850 | 8810 | -0.718 (inactive) | 0.696 | 1.87 (inactive)
15 | Cc1csc2ncnc(-c3cccc4cccnc34)c12 | 0.931 (inactive) | 0.756 | 8530 | 9170 | -0.57 (inactive) | -0.471 | -0.505 (inactive)
16 | O=C(O)CSc1nnc(-c2ccc([N+](=O)[O-])o2)o1 | 0.911 (inactive) | 0.48 | 8530 | 9370 | -1.16 (inactive) | 0.209 | 0.17 (inactive)
17 | O=C(CC(=O)C(F)(F)F)c1cccs1 | 0.883 (inactive) | 0.164 | 8190 | 9270 | -1.06 (inactive) | 0.275 | -0.485 (inactive)
18 | CN1CC2c3ccccc3Oc3ccc(Cl)cc3C2C1 (centres undefined) | 0.788 (inactive) | 0.355 | 4990 | 6330 | 0.214 (inactive) | 0.0022 | -2.21 (inactive)
19 | CC(C)C1CCC(C(=O)NC(Cc2ccccc2)C(=O)O)CC1 (centres undefined) | 0.94 (inactive) and 0.917 (inactive) | 2.3 and 1.08 | 9290 and 9300 | 9880 and 10100 | -0.394 (inactive) | 0.0104 | 0.805 (inactive)
20 | COc1ccc2c(c1)CCN(C(=O)Nc1n[nH]c(-c3ccco3)n1)C2 | 0.87 (inactive) | 1.45 | 7950 | 9130 | 0.18 | 3.56 | 0.245 (inactive)
21 | Cc1cc2nc3[nH]c(=O)[nH]c(=O)c3nc2cc1C | 0.917 (inactive) | 0.188 | 7820 | 8530 | 1.63 (inactive) | 0.292 | 0.825 (inactive)
22 | O=[N+]([O-])c1ccc(-c2ccn[nH]2)cc1 | 0.922 (inactive) | 0.744 | 8360 | 9070 | -0.915 (inactive) | -0.293 | 0.59 (inactive)
23 | COc1cccc2c(=O)n(Cc3ccc4nonc4c3)cnc12 | 0.912 (inactive) | 1.93 | 8180 | 8980 | 0.215 (inactive) | -0.341 | -0.545 (inactive)
24 | COC1C=CO[C@@]2(C)Oc3c(C)c(O)c4c(O)c(c5c(c4c3C2=O)NC2(CCN(CC(C)C)CC2)N=5)=NC(=O)C(C)=CC=CC(C)C(O)C(C)C(O)C(C)C(OC(C)=O)C1C (some centres undefined) | 0.889 (inactive) and 0.859 (inactive) | 1.03 and 1.09 | 7260 and 7580 | 8160 and 8820 | -0.0325 (inactive) | 0.718 | 1.02 (inactive)

Row | SMILES | fold change [1, 4] | fold change [1, 5] | cell count [1, 6] | cell count [1, 7] | z-score [2, 8] | z-score [2, 9] | z-score [3]
25 | CN1CCN(Cc2cccc(Oc3ccccc3)c2)CC1CCO (centres undefined) | 0.916 (inactive) | 1.42 | 8810 | 9620 | -0.228 (inactive) | -0.0315 | -0.55 (inactive)
26 | CCN(CC)S(=O)(=O)c1cc(C(=O)Nc2ccccc2C(=O)O)ccc1Br | 0.904 (inactive) | 0.416 | 8290 | 9170 | -0.577 (inactive) | 0.639 | 0.82 (inactive)
27 | CN1CCN(Cc2cccc3cccnc23)CC1CCO (centres undefined) | 0.928 (inactive) | 1.86 | 8360 | 9010 | 0.709 (inactive) | -1.63 | -0.585 (inactive)
28 | CSc1ccccc1C(=O)N1CCc2[nH]nc(COc3ccccc3)c2C1 | 0.941 (inactive) | 0.435 | 8390 | 8920 | -0.515 (inactive) | 0.374 | 1.12 (inactive)
29 | Cc1cnc(CN(C)C(=O)c2n[nH]c3ccccc23)[nH]1 | 0.891 (inactive) | 1.39 | 8830 | 9910 | 0.305 (inactive) | -0.304 | -0.445 (inactive)
30 | CCC(C)(C)c1nnc(NC(=O)NCc2ccco2)s1 | 0.9 (inactive) | 1.07 | 8900 | 9890 | 0.377 (inactive) | -0.396 | 3.32 (active)
31 | NCC1OC(OC2C(CO)OC(OC3C(O)C(N)CC(N)C3OC3OC(CO)C(O)C(O)C3N)C2O)C(N)C(O)C1O (centres undefined) | 0.908 (inactive) | 0.282 | 9400 | 10400 | 0.577 (inactive) | -0.435 | 0.725 (inactive)
32 | COc1cc(F)c(-c2nc3c(cnn3Cc3cccs3)[nH]2)c(F)c1 | 0.818 (inactive) | 1.31 | 6350 | 7760 | -0.593 (inactive) | -0.339 | 2.49 (active)
33 | NC(=O)NC(Cc1ccccc1)C(=O)O (centres undefined) | 0.889 (inactive) | 0.725 | 8700 | 9790 | -0.32 (inactive) | -0.255 | 0.66 (inactive)
34 | CNc1ccnc(-c2cnn(CC(=O)Nc3cc(C)nn3C)c2)n1 | 0.867 (inactive) | 1.09 | 8660 | 9980 | -0.389 (inactive) | -1.16 | -0.515 (inactive)
35 | COc1ccc2c(C(=O)N(C)C3CCN(C)C3)cc(-c3cnn(C)c3)nc2c1 (centres undefined) | 0.88 (inactive) | 1.02 | 8530 | 9700 | -0.325 (inactive) | -0.194 | -0.495 (inactive)
36 | COc1ccc(C(=O)N2CCN(C(=O)c3ccc4sc(N)nc4c3)CC2)cc1 | 0.916 (inactive) | 0.875 | 9050 | 9880 | -0.342 (inactive) | -0.192 | -0.575 (inactive)
37 | CCNC(=O)c1cccnc1N1CCN(c2ccc(C)cc2C)CC1 | 0.919 (inactive) | 1.12 | 6880 | 7490 | -0.459 (inactive) | 0.378 | -0.485 (inactive)
38 | Cn1nc(C(C)(C)C)cc1NC(=O)Cn1cc(-c2ccccc2N)cn1 | 0.913 (inactive) | 1.7 | 8250 | 9040 | 0.154 (inactive) | -0.442 | -0.46 (inactive)
39 | O=C(NCCOc1cccnc1)c1ccc2ncsc2c1 | 0.858 (inactive) | 1.5 | 7900 | 9210 | 0.0996 (inactive) | -0.557 | -0.56 (inactive)
40 | CC(C)n1ncc(NC(=O)Cn2ccc(-c3ccc(C(F)(F)F)cc3)n2)n1 | 0.965 (inactive) | 1.03 | 5250 | 5440 | 1.15 (inactive) | -0.0246 | 0.42 (inactive)
41 | CCn1ncc2[nH]c(-c3cnn(C)c3-c3ccccc3)nc21 | 0.88 (inactive) | 1.89 | 8480 | 9640 | -0.346 (inactive) | -0.221 | -0.49 (inactive)
42 | CN1CCN(Cc2cccc(-n3cccn3)c2)CC1CCO (centres undefined) | 0.861 (inactive) | 3.04 | 8640 | 10000 | -0.56 (inactive) | -0.308 | -0.58 (inactive)
43 | CC(C)SC1OC(CO)C(O)C(O)C1O (centres undefined) | 0.887 (inactive) | 0.478 | 8290 | 9350 | -0.322 (inactive) | -0.813 | 0.635 (inactive)
44 | OCCNc1ncnc2oc(-c3ccccc3)c(-c3ccccc3)c12 | 0.989 (inactive) | 0.446 | 5100 | 5160 | 0.83 | 7.8 | -1.23 (inactive)
45 | Fc1ccc(CC2CCNCC2)cc1 | 0.856 (inactive) | 0.77 | 8200 | 9580 | -0.906 (inactive) | 0.0714 | 0.525 (inactive)
46 | CCOC(=O)c1cc2ccc(O)cc2oc1=O | 0.98 (inactive) | 0.374 | 10300 | 10500 | 0.534 (inactive) | -0.345 | 0.595 (inactive)
47 | CCOC(=O)C1=C(C)NC(C)=C(C(=O)OCC)C1c1ccccc1C=CC(=O)OC(C)(C)C | 0.635 (active) and 0.971 (inactive) | 1.57 and 0.602 | 2050 and 7220 | 3220 and 7430 | -0.107 (inactive) | -0.188 | -1.44 (inactive)

From PubChem BioAssay
